The source of these data is PubChem BioAssay (NCI).

Compounds without any hit were thinned out: in the full panel of roughly 83,000, 20% have a hit.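 48-hour exposure, single concentration, 96-well plates; percent growth endpoint where 0 means no net growth. Active: below 10.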 A number with no mark means an inactive call. Active and inactive are the calls of the source.

Among the test systems are SR leukemia; RPMI-8226 leukemia; OVCAR-5 ovarian; OVCAR-4 ovarian; SK-OV-3 ovarian; IGROV1 ovarian; HS 578T breast; NCI/ADR-RES ovarian; T-47D breast; BT-549 breast; MDA-MB-435 melanoma; SW-620 colon; MCF7 breast; HCT-116 colon; HCC-2998 colon; KM12 colon; OVCAR-8 ovarian; OVCAR-3 ovarian.
Test in all cases: NCI-60 one-dose screen, 48 h (100 = growth as untreated, 0 = no growth, -100 = all killed)
Conditions in all cases: 10 µM unless noted

As for `c1cc(-c2nc3ccc4[nH]ncc4c3c3c2CCCC3)[nH]n1`, the growth in the test on SR leukemia was 7.95% (active); in the test with RPMI-8226 leukemia, 55.1%; with OVCAR-5 ovarian, 89%; in the test on OVCAR-4 ovarian, 89.6%; in the test on SK-OV-3 ovarian, 9.7% (active); in the test with IGROV1 ovarian, 44.5%. In addition, the growth in the test on HS 578T breast is 41.3%; with NCI/ADR-RES ovarian, 78.8%; in the test on T-47D breast, 73.8%; with BT-549 breast, 31.2%; in the test with MDA-MB-435 melanoma it was 10.5%; with SW-620 colon it was 25%. Besides, the growth in the test on MCF7 breast is 40%; in the test on HCT-116 colon it was 25.6%; in the test with HCC-2998 colon, 78.9%; in the test on KM12 colon it was 24%.

Turning to `CNC1CCc2c(sc(NC(=O)c3ccc(C(C)(C)C)cc3)c2C(N)=O)C1` (centres undefined), the growth with SR leukemia is 2.87% (active); in the test with RPMI-8226 leukemia, -5.86% (active); in the test on OVCAR-5 ovarian, 67%; in the test on OVCAR-4 ovarian it was 81.4%; in the test with SK-OV-3 ovarian it was 90.6%; in the test on IGROV1 ovarian, 65.8%. The growth is 57.3% in the test with HS 578T breast; 78.2% with NCI/ADR-RES ovarian; 53.6% with T-47D breast; 74.7% in the test on BT-549 breast; 45.2% in the test with MDA-MB-435 melanoma; -53.5% (active) in the test with SW-620 colon. The growth is -34.2% (active) in the test on MCF7 breast, 3.12% (active) in the test on HCT-116 colon, 28.6% in the test with HCC-2998 colon and 10% in the test with KM12 colon.

Take `O=C(NNc1nc2cc(F)c(F)cc2n2c(CN3CC4CNCC4C3)ccc12)c1ncccn1` (centres undefined): the growth in the test on SR leukemia is 1.34% (active); with OVCAR-8 ovarian, 7.54% (active); in the test on OVCAR-5 ovarian, 40%; in the test with OVCAR-4 ovarian, 21.6%; in the test with SK-OV-3 ovarian, 7.21% (active); in the test on IGROV1 ovarian, 14.9%. Besides, the growth in the test with OVCAR-3 ovarian was 34.6%; in the test with HS 578T breast, 71.5%; in the test on NCI/ADR-RES ovarian, 62.3%; in the test on T-47D breast, 13.8%; with BT-549 breast it was 28.1%; in the test with MDA-MB-435 melanoma, 20.4%. For the same compound, the growth is 22.6% with SW-620 colon; 9.66% (active) in the test on MCF7 breast; 11.7% in the test with HCT-116 colon; 24.7% in the test on HCC-2998 colon; 19.2% in the test with KM12 colon.

On to `O=C1Nc2ccccc2/C1=C/c1ccc(COCC2CO2)n1-c1ccc(O)cc1` (centres undefined), for which the growth is 100% in the test on SR leukemia; 95.7% with RPMI-8226 leukemia; 107% in the test on OVCAR-5 ovarian; 101% with OVCAR-4 ovarian; 114% in the test with SK-OV-3 ovarian; 104% with IGROV1 ovarian. In addition, the growth in the test on HS 578T breast was 104%; in the test on NCI/ADR-RES ovarian, 106%; in the test on T-47D breast, 91.4%; in the test with BT-549 breast, 106%; in the test with MDA-MB-435 melanoma, 103%; with SW-620 colon, 96.2%. The growth in the test with MCF7 breast is 84.6%; in the test with HCT-116 colon, 99.2%; with HCC-2998 colon it was 108%; with KM12 colon it was 17.8%.

On to `COc1ccccc1-n1cc(C#N)c(N)c1C(=O)c1ccc(Br)cc1`, for which the growth was 40.3% in the test on SR leukemia; 90.7% in the test on OVCAR-8 ovarian; 94.4% in the test with OVCAR-5 ovarian; 96.8% in the test with OVCAR-4 ovarian; 88.7% with SK-OV-3 ovarian; 67.8% in the test on IGROV1 ovarian. Also, the growth with OVCAR-3 ovarian is 73.3%; with HS 578T breast, 78.4%; in the test on NCI/ADR-RES ovarian, 42.6%; with T-47D breast, 60%; in the test on BT-549 breast, 88.9%; in the test with MDA-MB-435 melanoma, 3.09% (active). The growth was 38.7% in the test on SW-620 colon; 33.5% in the test with MCF7 breast; 58.8% with HCT-116 colon; 71% in the test on HCC-2998 colon; 39.3% with KM12 colon.

For `C#Cc1nc(C(C)=O)cs1`, the growth with SR leukemia was 99.6%; in the test on OVCAR-8 ovarian, 105%; with OVCAR-5 ovarian it was 107%; with OVCAR-4 ovarian, 105%; with SK-OV-3 ovarian, 93%; in the test with IGROV1 ovarian, 101%. Further, the growth is 112% in the test with OVCAR-3 ovarian; 104% with HS 578T breast; 103% in the test with NCI/ADR-RES ovarian; 101% in the test with T-47D breast; 98.5% in the test with BT-549 breast; 104% with MDA-MB-435 melanoma. Further, the growth with SW-620 colon was 107%; with MCF7 breast it was 90.8%; in the test with HCT-116 colon, 95%; with HCC-2998 colon it was 114%; in the test with KM12 colon, 94.7%.

For the compound `c1ccc(C(c2nc3ncncc3[nH]2)N2CSc3nc4ncncc4n3C2)cc1` (centres undefined), the growth in the test with SR leukemia was 84.9%; in the test on RPMI-8226 leukemia it was 29.4%; in the test with OVCAR-5 ovarian, 62.4%; with OVCAR-4 ovarian, 27.1%; with SK-OV-3 ovarian, 23.1%; in the test on IGROV1 ovarian, 77.6%. The growth with OVCAR-3 ovarian is 38.6%; in the test with HS 578T breast, 77.2%; in the test on T-47D breast it was 34.4%; in the test with BT-549 breast, 73.1%; in the test with MDA-MB-435 melanoma, 29.2%; in the test with SW-620 colon it was 79%. The growth in the test on MCF7 breast was 14.2%; in the test on HCT-116 colon, 41.5%; with HCC-2998 colon, 55.6%; in the test with KM12 colon, 51.7%.

As to `O=C(Nc1cccc(Cl)c1)Nc1nc2ccc([N+](=O)[O-])cc2o1`, the growth in the test on SR leukemia is 50.8%; in the test with OVCAR-8 ovarian it was 6.36% (active); with OVCAR-5 ovarian, 47.7%; in the test with OVCAR-4 ovarian it was -3.53% (active); in the test on SK-OV-3 ovarian it was 12.9%; with IGROV1 ovarian, 20.8%. Besides, the growth in the test with OVCAR-3 ovarian is -13.9% (active); in the test with HS 578T breast, 36.4%; in the test with NCI/ADR-RES ovarian, 10.4%; in the test on T-47D breast it was -10.9% (active); with BT-549 breast it was 24%; with MDA-MB-435 melanoma, 19.2%. Also, the growth is 7.83% (active) in the test with SW-620 colon; 12.1% with MCF7 breast; 5.21% (active) with HCT-116 colon; 24.3% with HCC-2998 colon; 7.17% (active) with KM12 colon.

Consider `CCCCCc1ccc(S(=O)(=O)Nc2cccc(-c3csc(NC(=O)CCCCCN4CCN(C)CC4)n3)c2)cc1`, for which the growth with SR leukemia is -31.4% (active); with OVCAR-8 ovarian, 81.9%; in the test with OVCAR-5 ovarian it was 88.8%; in the test on OVCAR-4 ovarian, 71.4%; in the test with SK-OV-3 ovarian, 97.9%; in the test with IGROV1 ovarian, 69.6%. In addition, the growth in the test on OVCAR-3 ovarian is 37.1%; in the test with HS 578T breast, 72.2%; with NCI/ADR-RES ovarian, 89.8%; in the test on T-47D breast it was 43.7%; in the test on BT-549 breast it was 93.5%; in the test with MDA-MB-435 melanoma, -33.8% (active). In addition, the growth was -27.1% (active) with SW-620 colon; -1.18% (active) with MCF7 breast; -36.2% (active) with HCT-116 colon; -18% (active) in the test on HCC-2998 colon; 57.4% in the test with KM12 colon.
